Structures can show the parent of a compound that is named as a salt. ± gives the standard deviation of the averaged measurements.

The test system of the assay is E18 rat cortical neuron-glia co-culture. The assay can be described thus: fiber score / MBP score (myelination specific beyond OL differentiation) (ratio); higher = more myelination-specific MBP alignment. The conditions noted are these: 1 µM; treatment time: 8 days (DIV5-DIV13). An outline of the steps:
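The measure is the ratio of fiber score to MBP score, where fiber score is continuous MBP fiber length per Olig2+ nucleus and MBP score is thresholded MBP area × intensity per Olig2+ nucleus. Primary E18 rat cortical co-cultures received library compounds at 1 or 5 µM in myelination medium from DIV5 to DIV13, then were fixed in 4 % paraformaldehyde and stained for MBP, Olig2 and DAPI before analysis of four 10X fields per well in duplicate wells.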
Take `CCC(=O)NS(=O)(=O)c1ccc(-c2c(-c3ccccc3)noc2C)cc1` [Parecoxib]: the “fiber score / MBP score” value is 0.57.

Regarding `CC(=O)S[C@@H]1CC2=CC(=O)CC[C@]2(C)[C@H]2CC[C@@]3(C)[C@@H](CC[C@@]34CCC(=O)O4)[C@H]12` [Spironolactone], the “fiber score / MBP score” value is 0.765.

In the case of `O=C1[C@H](CC[C@H](O)c2ccc(F)cc2)[C@@H](c2ccc(O)cc2)N1c1ccc(F)cc1` [Ezetimibe], the “fiber score / MBP score” value came out at 0.641.

Take `C[C@]12CC[C@@H]3c4ccc(OS(=O)(=O)O)cc4CC[C@H]3[C@@H]1CCC2=O` [Estrone sulfate]: the “fiber score / MBP score” value turned out to be 1.04.

As to `Oc1ncnc2[nH]ncc12` [Allopurinol], the “fiber score / MBP score” value was determined as 1.01.

For the compound `CC(C)(C)NC(=O)[C@H]1CC[C@H]2[C@@H]3CC[C@H]4NC(=O)C=C[C@]4(C)[C@H]3CC[C@]12C` [Finasteride], the “fiber score / MBP score” value was 0.7.

`CO[C@H]1/C=C/O[C@@]2(C)Oc3c(C)c(O)c4c(c3C2=O)C2=NC3(CCN(CC(C)C)CC3)NC2=C(NC(=O)/C(C)=C\C=C\[C@H](C)[C@H](O)[C@@H](C)[C@@H](O)[C@@H](C)[C@H](OC(C)=O)[C@@H]1C)C4=O` [Rifabutin]: the “fiber score / MBP score” value worked out at 0.967 ± 0.41.

With `CCCc1cc(=O)[nH]c(=S)[nH]1` [Propylthiouracil], the “fiber score / MBP score” value is 0.95.

For the compound `N[C@@H](Cc1cc(I)c(Oc2ccc(O)c(I)c2)c(I)c1)C(=O)O` [Triiodothyronine], the “fiber score / MBP score” value is 0.895.

`CCOc1ccc2ccccc2c1C(=O)N[C@@H]1C(=O)N2[C@@H]1SC(C)(C)[C@@H]2C(=O)O` [Nafcillin]: the “fiber score / MBP score” value worked out at 1.25.

As for `CC[N+](C)(C)c1cccc(O)c1` [Edrophonium], the “fiber score / MBP score” value stood at 0.813.

For `CN(C)[C@@H]1C(O)=C(C(=O)NCN2CCCC2)C(=O)[C@@]2(O)C(O)=C3C(=O)c4c(O)cccc4[C@@](C)(O)[C@H]3C[C@@H]12` [Rolitetracycline], the “fiber score / MBP score” value stood at 0.779.

Turning to `C[C@H]1O[C@@H](O[C@H]2[C@@H](O)C[C@H](O[C@H]3[C@@H](O)C[C@H](O[C@H]4CC[C@@]5(C)[C@H](CC[C@@H]6[C@@H]5C[C@@H](O)[C@]5(C)[C@@H](C7=CC(=O)OC7)CC[C@]65O)C4)O[C@@H]3C)O[C@@H]2C)C[C@H](O)[C@@H]1O` [Digoxin], the “fiber score / MBP score” value was 1.37.

Consider `N[C@@H](C(=O)N[C@@H]1C(=O)N2C(C(=O)O)=C(CSc3c[nH]nn3)CS[C@H]12)c1ccc(O)cc1` [Cefatrizine], for which the “fiber score / MBP score” value turned out to be 0.846.

`CCN(CC)CC#CCOC(=O)C(O)(c1ccccc1)C1CCCCC1` (stereo not drawn) [Oxybutynin]: the “fiber score / MBP score” value was 0.964.

Regarding `CC(COc1ccccc1)NC(C)C(O)c1ccc(O)cc1` (stereo not drawn) [Isoxsuprine], the “fiber score / MBP score” value is 0.798.

`C=CC1=C(C(=O)O)N2C(=O)[C@@H](NC(=O)/C(=N\OCC(=O)O)c3csc(N)n3)[C@H]2SC1` [Cefixime]: the “fiber score / MBP score” value came out at 0.945.

`CC(=O)Nc1ccc(CC(=O)O)cc1` [Actarit]: the “fiber score / MBP score” value came out at 0.756.

`CC(C(=O)O)c1ccc(CC2CCCC2=O)cc1` (stereo not drawn) [loxoprofen]: the “fiber score / MBP score” value came out at 0.944.

Consider `CN(C)CCOC(c1ccc(Cl)cc1)c1ccccn1` (stereo not drawn) [Carbinoxamine], for which the “fiber score / MBP score” value stood at 1.21.

Consider `CC(C)n1c(/C=C/C(O)CC(O)CC(=O)O)c(-c2ccc(F)cc2)c2ccccc21` (stereo not drawn) [Fluvastatin], for which the “fiber score / MBP score” value is 0.312.

`CCOC(=O)[C@@]1(CCCCCCOc2ccc(Cl)cc2)CO1` [Etomoxir]: the “fiber score / MBP score” value is 0.693.

In the case of `O=C(C1CCCCC1)N1CC(=O)N2CCc3ccccc3C2C1` (stereo not drawn) [Praziquantel], the “fiber score / MBP score” value was 1.03.

In the case of `CC(C)[C@H](N)C(=O)OCCOCn1cnc2c(=O)nc(N)[nH]c21` [Valaciclovir], the “fiber score / MBP score” value turned out to be 0.731.

`Cc1c(O)c(=O)ccn1C` [Deferiprone]: the “fiber score / MBP score” value was 0.908.

As for `OCCOCCN1CCN(C2=Nc3ccccc3Sc3ccccc32)CC1` [Quetiapine hemifumarate], the “fiber score / MBP score” value came to 0.545.

Consider `CC(C)/N=c1\cc2n(-c3ccc(Cl)cc3)c3ccccc3nc-2cc1Nc1ccc(Cl)cc1` [Clofazimine], for which the “fiber score / MBP score” value amounted to 0.742.

As for `CCS(=O)(=O)CCn1c([N+](=O)[O-])cnc1C` [Tinidazole], the “fiber score / MBP score” value came out at 0.727.

Regarding `Cc1ncc([N+](=O)[O-])n1CCO` [Metronidazole], the “fiber score / MBP score” value is 0.862.

As to `CCCNC(=O)NS(=O)(=O)c1ccc(Cl)cc1` [Chlorpropamide], the “fiber score / MBP score” value came out at 0.614.

In the case of `COc1ccc2[nH]c([S+]([O-])Cc3ncc(C)c(OC)c3C)nc2c1` (stereo not drawn) [Omeprazole], the “fiber score / MBP score” value came to 0.656.

Regarding `NCc1ccc(S(N)(=O)=O)cc1` [Mafenide], the “fiber score / MBP score” value worked out at 1.07.

With `CN[C@@H]1[C@H](O)[C@H](NC)[C@H]2O[C@@]3(O)C(=O)C[C@@H](C)O[C@H]3O[C@@H]2[C@H]1O` [Spectinomycin], the “fiber score / MBP score” value is 0.923.

Take `CC(=O)N1CCN(c2ccc(OCC3COC(Cn4ccnc4)(c4ccc(Cl)cc4Cl)O3)cc2)CC1` (stereo not drawn) [Ketoconazole]: the “fiber score / MBP score” value came out at 0.468.

Regarding `Nc1nc2c(ncn2COC(CO)CO)c(=O)[nH]1` [Ganciclovir], the “fiber score / MBP score” value worked out at 0.944.

Take `CCCCC[C@H](O)/C=C/[C@H]1[C@H](O)CC(=O)[C@@H]1CCCCCCC(=O)O` [Alprostadil]: the “fiber score / MBP score” value was 1.12.

As for `Nc1nc(F)nc2c1ncn2[C@@H]1O[C@H](CO)[C@@H](O)[C@@H]1O` [Fludarabine], the “fiber score / MBP score” value worked out at 0.675.

As for `CC(=O)CCCCn1c(=O)c2c(ncn2C)n(C)c1=O` [Pentoxifylline], the “fiber score / MBP score” value was determined as 0.817 ± 0.062.

The record behind these values is the supplement of paper PMC4840960.
